Screening results deposited in PubChem BioAssay by several laboratories.
PrPC TRFRET = inhibitors of human cell surface prion protein PrPC. P04156. 0.43% of 370,000 active. TR-FRET read-out. inhibition, % at 13.8 µM; in the data active = inhibition above about 24%; note: 0% = median of the test wells and 100% = reference compound wells
PrP UTR inh = inhibition of PrP 5' UTR reporter expression | cell-based PrP 5' UTR mRNA reporter, plate reader | inhibition, % (no concentration beside the values) | 0.35% of 340,000 active | AID 488862; in the data active = inhibition above about 52%; note: 0 = median of the neutral control wells
SSB-PriA inh = inhibitors of Klebsiella pneumoniae PriA binding to SSB C-terminal tail | AlphaScreen SSBct-PriA binding, biotinylated peptide | AID 1272365 | 0.6% of 430,000 active | inhibition, % at 33 µM; in the data active = inhibition mostly above about 37%, no sharp cut-off; inactive = mostly below about 20%;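 note: plate controls were negative control peptide for no effect and reference peptide for full effect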
Yp Topo-I inh = inhibitors of Yersinia pestis topoisomerase I. Y. pestis Topo-I cleavage product accumulation, plate reader. AID 504884. 0.064% of 360,000 active. activity, % at 10 µM; in the data active = activity above about 50%, passing the limit was not always enough; inconclusive = no clear call, values can overlap the other calls
BJeLR viability = BJeLR cell viability loss; BJeLR (HRASV12) viability, CellTiter-Glo ATP luminescence, 48 h; inhibition, % (concentration not given with the values); 0.17% of 300,000 active; AID 1554; in the data active = inhibition above about 50%; inconclusive = no clear call, values can overlap the other calls
PfHsp40 rescue = rescue of PfHsp40-mediated yeast toxicity | S. cerevisiae expressing PfHsp40, growth rescue, ATP luminescence | growth rescue, % at 12.5 µM | 0.68% of 340,000 active | AID 504582; in the data active = growth rescue above about 28%, passing the limit was not always enough; inconclusive = no clear call, values can overlap the other calls;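 note: yeast W303a lacking pdr1 and pdr3 grown in galactose medium; growth measured after three days at 30 °C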
* marks the source's active call; other numbers are inactive results; ? = inconclusive; nt = no result given. Sampled rows, rich in hits. Any-hit rate of the full collection: about 1.7%.

SMILES	PrPC TRFRET	PrP UTR inh	SSB-PriA inh	Yp Topo-I inh	BJeLR viability	PfHsp40 rescue
O=Nc1c(O)n(Cc2ccc(Cl)cc2Cl)c2ccccc12	-7	-11	10	8	2	90*
COc1ccc(Cl)cc1C(=O)N1CCN(c2ccc(-n3cccn3)nn2)CC1	nt	nt	-11	nt	nt	nt
FC(F)(F)c1cnc(C(c2ccccn2)c2ncn[nH]2)c(Cl)c1 (stereo not drawn)	2	-34	77*	-18	3	-1
CCCN1C(=O)NC2(CCN(S(=O)(=O)c3ccc4c(c3)CC(C)N4C(C)=O)CC2)C1=O (stereo not drawn)	nt	nt	-10	nt	nt	nt
CCc1nnc(NC(=O)c2ccccn2)s1	nt	nt	104*	nt	nt	nt
O=C(c1ccc(C(=O)N2CCCc3ccccc32)s1)N1CCCc2ccccc21	-4	-17	21	18	2	51*
COc1ccc(NC(=O)N(C)C[C@H]2Oc3ccc(NC(=O)Nc4ccc5c(c4)OCO5)cc3C(=O)N([C@H](C)CO)C[C@@H]2C)cc1	9	-31	17	4	nt	54*
COc1ccc(-c2nc3cc(C)ccn3c2NCc2ccc3c(c2)OCO3)cc1	0	2	54*	-2	3	-1
CNC(=O)CC#N	nt	nt	-11	nt	nt	nt
Cc1ccc(-n2ccnc2N2CCN(C(=O)c3ccc(C)c(C)c3)CC2)cc1	nt	nt	36*	nt	nt	nt
Cc1ccc(/C=C/S(=O)(=O)NCc2sc(-c3ccco3)nc2C)cc1	nt	nt	7	nt	nt	nt
COC(=O)c1nnn(CC(=O)Nc2cccc(OC)c2)c1C(=O)OC	2	0	3	1	-9	80*
Cc1cc(C(=O)Nc2nc3c(s2)CN(C(=O)C2(c4ccccc4)CCOCC2)CC3)no1	nt	nt	6	nt	nt	nt
CCN(CC)C(=S)NC(=O)c1ccc(OC)c(Br)c1	3	0	-22	-1	4	-2
Cc1ccc(Nc2c([N+](=O)[O-])c(=O)oc3ccccc23)cc1	-11	-1	12	10	5	3
CC(NC(=O)Nc1nnc(C(F)(F)F)s1)(C(F)(F)F)C(F)(F)F	57*	-21	-9	13	12	-2
Cc1ccc2c(c1)NC(=O)[C@@]1(C)[C@@H](c3ccccc3)[C@H]3COc4ccccc4[C@@H]3N1C2=O	7	-24	11	18	nt	9
Cc1ccccc1CSc1nnc2ccc(-c3ccc4c(c3)OCO4)nn12	nt	nt	-6	nt	nt	nt
CCCC(=O)N1N=C(c2ccccc2)CC1c1cn(C)c2ccccc12 (stereo not drawn)	5	-23	19	56*	-11	0
CCOC(=O)c1cnc(-n2nc(C)cc2C)nc1Nc1ccc(OC)cc1	2	-7	-24	6	-3	3
O=C(Cc1ccc(-n2c(=O)c3ccccc3n(Cc3ccc(F)cc3)c2=O)cc1)NCC1CCCO1 (stereo not drawn)	-9	-19	-17	1	14	0
c1ccc(-c2nc3ccccc3o2)nc1	-4	-46	1	3	3	-1
CC(/C=C/c1ccco1)=N\NC(=O)c1cc(Cl)ccc1O	-6	-2	nt	-14	7	75*
CCOc1ccc(-n2nnnc2CNC(=O)c2c(F)cccc2F)cc1	nt	nt	-10	nt	nt	nt
Cc1ccsc1S(=O)(=O)N1CCCC(CCC(=O)NCc2ccccc2F)C1 (stereo not drawn)	-5	-35	-13	25	14	0
SMILES	PrPC TRFRET	PrP UTR inh	SSB-PriA inh	Yp Topo-I inh	BJeLR viability	PfHsp40 rescue
O=c1oc2ccccc2c(O)c1/C=C1\C=Nc2ccccc21	4	-20	nt	-17	-3	110*
Cc1cccc(N2CCN(CC(=O)N(C)Cc3ccccc3)CC2C)c1 (stereo not drawn)	2	-7	2	2	-7	44*
CC(C)OC(=O)CSc1ccc([N+](=O)[O-])cc1[N+](=O)[O-]	nt	nt	59*	nt	nt	nt
COc1ccc(CCNC(=O)N2CC(c3nc(-c4ccc[nH]c4=O)no3)C2)cc1	nt	nt	-17	nt	nt	nt
Oc1c(Cl)ccc2cccnc12	nt	nt	82*	nt	nt	nt
N/C(=N\OC(=O)c1cccc(F)c1)c1ccccn1	-4	-50	nt	-2	-5	-1
CCCN1CCCc2cc(CCNS(=O)(=O)c3cc(C)ccc3OCC)ccc21	nt	nt	71*	nt	nt	nt
C[C@H]1CN([C@@H](C)CO)C(=O)c2cccc(NC(=O)c3ccncc3)c2O[C@H]1CN(C)C(=O)Nc1ccccc1	-3	-7	-5	-5	nt	0
Cc1ccc2cccc(C(=O)NCCCc3cnc4cc(C)nn4c3)c2n1	nt	nt	-1	nt	nt	nt
COc1ccc(OCC(=O)Nc2ccc(NC(=O)c3cccs3)c(OC)c2)cc1	0	-16	-4	3	-6	0
